This passage reports growth results from PubChem BioAssay (NCI).

This is part of a sample that, as a whole, favours compounds with a hit. Of some 83,000 tested, about 20% had one in any assay.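 Compound tested at a single concentration for 48 hours in 96-well plates; a percent growth value below 10 was scored as active.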 A number with no mark means an inactive call. Activity calls are given as the source filed them.

Common to all, as to assay: NCI-60 one-dose screen, 48 h (100 = growth as untreated, 0 = no growth, -100 = all killed)
What all share (conditions): 10 µM unless noted

In experiment [1] the test system is RPMI-8226 leukemia.
The subject of experiment [2] is OVCAR-8 ovarian.
Experiment [3] deals with OVCAR-5 ovarian.
In experiment [4] the test system is OVCAR-4 ovarian.
The test system of experiment [5] is SK-OV-3 ovarian.
Experiment [6] deals with IGROV1 ovarian.
Experiment [7] has as its system OVCAR-3 ovarian.
Experiment [8] concerns HS 578T breast.
The subject of experiment [9] is NCI/ADR-RES ovarian.

As to `CC/C(=C(/c1ccc(Cl)cc1)c1ccc(OCCN2CCCC2)cc1)c1ccc(OC)cc1`, the growth in experiment [1] is 12.2%; in [2] it was 69.4%; in experiment [3], 72.9%; in experiment [4], 72.6%; in [5], 101%; in experiment [6], 81.8%. The growth in experiment [7] is 78.7%; in experiment [8] it was 100%; in experiment [9], 66.7%.

`O=[N+]([O-])c1ccc(S(=O)(=O)N2CCN(C3=NS(=O)(=O)c4ccccc4N3c3ccccc3)CC2)cc1`: the growth in [2] was 93.1%; in experiment [3], 95%; in experiment [4], 99.8%; in [5], 102%; in experiment [6], 97%; in [7] it was 94.4%. The growth in experiment [8] was 109%.

As to `CN(C)c1ccc(/C=C/C(=O)c2ccc(-n3cc(CN4CCN(c5cc6c(cc5F)c(=O)c(C(=O)O)cn6C5CC5)CC4)nn3)cc2)cc1`, the growth in experiment [2] was 23.3%; in [3] it was 84.2%; in experiment [4], 93.1%; in experiment [5] it was 71.6%; in experiment [6], 39.6%; in experiment [7], 46.6%. Moreover, the figures for the growth in [8] and in experiment [9] were 57.4% and 92.1%, respectively.

`CCc1ccc(Oc2cn[nH]c2-c2ccc(OCCc3ccc(F)cc3)cc2O)cc1`: the growth in experiment [1] is 81%; in [2], 101%; in experiment [3], 90.6%; in experiment [4], 89.5%; in experiment [5] it was 102%; in experiment [7], 89.4%. The growth was 93.1% in [8] and 89.2% in [9].

In the case of `C=C1C(=O)O[C@H]2[C@H]1CC/C(COC(=O)CSCCSCC(=O)OC/C1=C/CC[C@@]3(C)O[C@H]3[C@H]3OC(=O)C(=C)[C@@H]3CC1)=C\CC[C@@]1(C)O[C@@H]21`, the growth in [1] is -29.7% (active); in experiment [2] it was 4.46% (active); in experiment [3], 21.8%; in [4], 40.4%; in experiment [5], 89.3%; in experiment [6], -9.6% (active). In addition, the figures for the growth in experiment [7] and in experiment [8] were -12.1% (active) and 32.6%, respectively.

On to `CS(=O)(=O)c1cccc(-c2c(-c3cccc(OS(N)(=O)=O)c3)nc3sccn23)c1`, for which the growth is 113% in experiment [1]; 95.2% in experiment [2]; 99.8% in experiment [3]; 101% in experiment [4]; 121% in experiment [5]; 106% in experiment [7]. Also, the growth in experiment [8] and in [9] was 103% in each case.

Consider `COc1ccc(/C=C2\COc3ccc(O)c(O)c3C2=O)cc1`, for which the growth in experiment [1] is 4.17% (active); in experiment [2], 7.39% (active); in experiment [3], -12.3% (active); in [4], 48.4%; in experiment [5] it was 63.5%; in [7], 11.1%. Moreover, the growth in experiment [8] is 19.5%; in [9] it was 6.53% (active).

Turning to `COc1cc(CNC(=O)CCCC/C=C/C(C)C)ccc1OCc1nnc(Nc2ccc([N+](=O)[O-])cc2)o1`, the growth in experiment [1] is 52.3%; in experiment [2], 25%; in experiment [3] it was 101%; in [4], 11.3%; in [5] it was 11.8%; in [6], 53.5%. The growth was 77.3% in experiment [7], 63.2% in [8] and 79.6% in experiment [9].

`Cc1ccc2c(n1)C(=O)c1[nH]c3ccccc3c1C2=O`: the growth was 46.9% in experiment [1]; 53% in [2]; 67.9% in experiment [3]; 22.2% in experiment [4]; 85.6% in experiment [5]; 33.8% in experiment [6]. The growth is -5.11% (active) in experiment [7], 69.2% in [8] and 58.6% in [9].

As for `O=C(NNc1nccc(Nc2ccc(S(=O)(=O)Nc3ccncc3)cc2)n1)c1ccccc1`, the growth is 95.6% in experiment [1]; 99.4% in [2]; 101% in experiment [3]; 106% in [4]; 107% in experiment [5]; 102% in experiment [6]. The growth in experiment [7] was 100%; in [8], 110%; in experiment [9], 85.4%.

For the compound `O=S(=O)(NCCNc1nccc(-c2c(-c3cccc(F)c3)nc3occn23)n1)c1ccc(Br)cc1`, the growth in experiment [1] was 62.3%; in [2], 80.2%; in experiment [3], 93.8%; in [4], 93.9%; in experiment [5] it was 99.8%; in experiment [6], 57.7%. Further, the growth in experiment [8] was 74.6%; in experiment [9], 89.8%.

For the compound `O=C1Nc2ccccc2/C1=C\c1nc(-c2ccccc2)n2ccccc12`, the growth is 81.9% in experiment [1]; 95.5% in [2]; 90.6% in experiment [3]; 73.7% in experiment [4]; 81% in experiment [5]; 118% in experiment [8]. The growth in experiment [9] is 93.9%.

Consider `C[C@@H]1CCC[C@H]1CC(N)C(=O)O` (some centres not stated), for which the growth in [1] is 103%; in [2], 106%; in experiment [3], 105%; in [4], 105%; in experiment [5], 113%; in [6] it was 114%. In addition, the figures for the growth in experiment [7] and in [8] were 117% and 103%, respectively.

For `CCOC(=O)c1c(C)c2c(n1C)CSc1cc(C(=O)c3ccccc3)c(=O)[nH]c1-2`, the growth in [1] is 82.3% [100 µM]; in [2], 106% [100 µM]; in experiment [3] it was 95.8% [100 µM]; in experiment [4], 92.4% [100 µM]; in experiment [5], 99.4% [100 µM]; in experiment [7] it was 108% [100 µM]. Besides, the growth in [8] was 90.8% [100 µM]; in experiment [9] it was 91.6% [100 µM].

For the compound `CCCCCOc1ccc(C(=O)/C(Br)=C/C(=O)O)cc1`, the growth in experiment [1] is 77.8%; in [2], 114%; in [3], 108%; in [4], 105%; in experiment [5], 109%; in experiment [6], 85.6%. Further, the growth in experiment [7] is 100%; in [8], 102%; in experiment [9] it was 95%.

Take `CSc1nnc(-c2cnn3c2NC(c2ccccc2)C3)n1-c1ccc(C(F)(F)F)cc1` (configuration not stated): the growth was 56.9% in experiment [1]; 79.4% in experiment [2]; 84.7% in experiment [3]; 59.1% in experiment [4]; 69.4% in [5]; 69.8% in experiment [6]. Moreover, the figures for the growth in experiment [7], in experiment [8] and in [9] were 37.6%, 64.7% and 56%, respectively.

For the compound `C=C(C)[C@@H]1CC[C@]2(C(=O)OC)CC[C@]3(C)[C@H](CC[C@@H]4[C@@]5(C)C/C(=C/NC(N)=S)C(=O)C(C)(C)[C@@H]5CC[C@]43C)[C@@H]12`, the growth is 69.6% in [1]; 97.5% in experiment [2]; 118% in experiment [3]; 84.2% in experiment [4]; 97.7% in [5]; 70.6% in experiment [6]. The figures for the growth in experiment [7], in [8] and in experiment [9] were 88.5%, 91.7% and 104%, respectively.

Turning to `CN1C(=O)/C(=C/c2cn(-c3ccccc3)nc2-c2ccccc2)SC1=S`, the growth in [1] is 108%; in experiment [2] it was 105%; in [3] it was 106%; in experiment [4], 106%; in experiment [5], 109%; in experiment [6] it was 107%. Also, the growth in experiment [7] is 121%; in experiment [9], 98.1%.

As for `COc1cc(-c2cc(-c3cccs3)c(C#N)c(N3CCOCC3)n2)cc(OC)c1OC`, the growth in experiment [1] is 44.2%; in [2], 74.3%; in experiment [3] it was 96.4%; in [4], 85.8%; in experiment [5], 141%; in experiment [6], 73.5%. The growth was 149% in experiment [7], 90.6% in experiment [8] and 58.2% in experiment [9].

For `O=Cc1ccc([N+](=O)[O-])s1`, the growth in experiment [1] was 94.6%; in experiment [2], 87.1%; in experiment [3] it was 93.7%; in experiment [4], 98.3%; in experiment [5], 109%; in experiment [6], 79.8%. Further, the growth in [7] is 105%; in experiment [8] it was 113%; in experiment [9], 95.2%.
